# According to PubChem BioAssay (NCI):
# About 83,000 compounds went through this panel and 20% of them were active in at least one assay; those are over-represented in the sample as a whole.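 How to read the values: 0–100, growth inhibition (40 = 60% inhibited); 0, no net growth; -100 to 0, cell death (-40 = 40% of starting cells died; -100 = all dead).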 A number with no mark means an inactive call. The source made the active and inactive calls.
# System: PC-3 prostate
# Test: NCI-60 one-dose screen, 48 h (100 = growth as untreated, 0 = no growth, -100 = all killed)
# Details: 10 µM unless noted
# Experimental: Growth inhibition of the PC-3 human tumor cell line is measured as a screen for anti-cancer activity. Cells are grown in 96 well plates and exposed to the test compound for 48 hours. Compounds are tested at a single concentration, which is 10^-5 M for most compounds. The reported endpoint is percent growth (GI% or GIPRCNT), where numbers from 0 - 100% represent growth inhibition, and numbers from -100% - 0 represent cell death. For example, a value of 40 represents 60% growth inhibition. A value of 0 means no net growth occurred over the course of the experiment. A value of -40 indicates 40% of cells at the beginning of the experiment died by the end of the experiment. A value of -100 means all cells are dead at the end of the experiment.
# NCI-60 Human Tumor Cell Lines Screen was performed using the standard one-dose NCI protocol, which is described in more detail at https://dtp.cancer.gov/discovery_development/nci-60/default.htm.
# Compounds with GIPRCNT values below 10 were considered active. Activity score was based on GIPRCNT using the following formula: […]
# Score is 0 for GIPRCNT values of 100 or above, 50 for GIPRCNT values of 0, and 100 for GIPRCNT values of -100.
row,SMILES,growth
1,C=C1C(=O)O[C@H]2[C@H]1CC/C(CNC(=O)/C=C/c1ccccc1)=C\CC[C@@]1(C)O[C@@H]21,9.48% (active)
2,CC(C)(C)c1cc(/C=N/NC(=O)c2ccccc2NC(=O)c2cccs2)c(O)c(C(C)(C)C)c1,30.3%
3,CN1C(=O)NC(c2ccc3c(c2)OCO3)C=C1c1ccccc1 (stereo not given),102%
4,CC(C)(C)c1cc(C=O)cc(C(C)(C)C)c1O,87.6%
5,O=C(O)c1ccc(-c2nn(-c3ccc(C(F)(F)F)cc3)cc2CNc2ccc(Oc3ccccc3)cc2)cc1,90.6%
6,O=C1Nc2cc(-c3ccc(NS(=O)(=O)c4ccccc4)cc3)ccc2/C1=C/c1ccc[nH]1,82.5%
7,COc1cc2c3c(c4c5ccccc5[nH]c4c2c(OC)c1OC)C(=O)N(CCN1CCOCC1)C3=O,48.4%
8,CC(C)(C)CC(C)(C)n1nnnc1C(NC12CC3CC(CC(C3)C1)C2)c1ccccc1 (stereo not given),77.6%
9,CCCCCN1C=C/C(=C\C(=O)n2ccc3ccccc32)c2ccccc21,85.3%
10,COc1ccc(C(=O)Cn2c(C(=O)c3ccccc3)nc3ccccc32)cc1,29.7%
11,CC(=O)c1ccc(NS(=O)(=O)c2cccc(C(=O)Nc3ccc(Br)cc3)c2)cc1,60.4% [25 µM]
12,O=Cc1cc2ccccc2nc1Oc1ccc(C(F)(F)F)cc1,67.8%
13,Cc1ccc(C(=O)/C(=C\c2ccc([N+](=O)[O-])cc2)S(=O)Cc2ccc(Cl)cc2)cc1 (stereo not given),6.38% (active)
14,Cc1ccc(NS(=O)(=O)c2ccc(-c3cnc(C4CC4)o3)cc2)cc1C(F)(F)F,68.1%
15,C=C1C(=O)O[C@H]2[C@H]1CC/C(CNS(=O)(=O)c1cccc3ccccc13)=C\CC[C@@]1(C)O[C@@H]21,45.7%
16,N#Cc1c(-c2cccc([N+](=O)[O-])c2)nc(SCC(=O)c2ccc(Cl)cc2)[nH]c1=O,100%
17,Cc1cnc(C(=O)Nc2nc3ccc(S(=O)(=O)Nc4ccc(C(C)(C)C)cc4)cc3[nH]2)cn1,20.8%
18,O=C(Nc1ccccc1C(=O)N/N=C(\c1ccccc1)c1ccccn1)c1ccc(F)cc1,36.5%
19,CCN1Cc2nc3sc(C)c(C)c3c(=O)n2C=C1C,-6.34% (active)
20,O=C(CSc1nc2ccccc2[nH]1)NCc1ccccc1,98.8%

row,SMILES,growth
1,COc1ccc(C(C)=O)c(OC)c1,91.1%
2,Cc1ccc(NC(=O)Cc2ccc(/C=C/C(=O)c3ncc[nH]3)cc2)cc1,53.3%
3,CCOC(=O)c1cc(C(=O)c2cc(OC)cc(OC)c2)n2ccc3ccccc3c12,99.4%
4,O=C1c2ccccc2CCC12OC2c1cn(-c2ccccc2)nc1-c1ccc(Cl)cc1 (stereo not given),83.6%
5,COc1ccc(CCn2cncc2-c2c[nH]c3ccccc23)cc1,80.7%
6,Cc1ccc(C(=O)/C(=C/c2ccc([N+](=O)[O-])cc2)SCc2ccc(Cl)cc2)cc1,63.3%
7,Cc1ccc(-c2csc(NC(=O)CSc3nc(-c4ccccc4)cc(=O)[nH]3)n2)cc1,86.5%
8,N#CC1C(C#N)C2c3ccccc3C=CN2C1C(=O)c1ccc(Br)cc1 (stereo not given),94%
9,COC(=O)C(OC(C)=O)C(OC(C)=O)c1ccc(OC)c(OC)c1 (stereo not given),81.5%
10,COc1ccc(/C=C/c2nc(Nc3cccc(NC(C)=O)c3)c3ccccc3n2)cc1,90%
11,O=[N+]([O-])c1cc(Br)c2cccc3c2c1CC3,96.2%
12,COc1ccc(/C=C/c2nc(Nc3ccc(S(=O)(=O)Nc4cc(C)on4)cc3)c3ccccc3n2)cc1,74.7%
13,COc1cc(/C=C\C(=O)O)ccc1OCc1ccccc1,92.8%
14,CCCCCCCC(=O)OCC/C=C/C1OC1C1OC(=O)/C=C\C=C\C(=O)N(C(C)=O)C(=O)/C=C(/C)CCC2OC2C1OC(=O)NC(C)=O (stereo not given),84.5%
15,CN1C(N2CCN(S(=O)(=O)c3ccccc3)CC2)=NS(=O)(=O)c2ccccc21,98.9%
16,N#CC1C(C#N)C(C(=O)c2ccc(Br)cc2)N2c3ccccc3C=CC12 (stereo not given),76.8%
17,Cc1ccc(-c2[nH][nH]c(=O)c2-c2nc3ccccc3s2)cc1,96.9%
18,COc1ccc(C(=O)c2cc(C)c(OC)c(C)c2)c(OC)c1OC(=O)C(Cl)Cl,19.1%
19,N#Cc1c(NC(=O)NCc2ccccc2)sc2c1CCCC2,26.9%
20,O=C(CCN1CCCC1)Nc1ccc2c(NCCc3ccccc3)c3ccccc3nc2c1,-36% (active)
